Test results from PubChem BioAssay (EPA / NIEHS).
Inconclusive results are not listed. Some structures have more than one record in an assay (separate samples or runs), and their calls can disagree. Active and inactive are the calls of the source. How the source made its calls, unless noted: active means hit-call score of the fitted dose curve at least 0.9, where 1 is the maximum; inactive means score below 0.9.

Columns and labels:
[1] = molecular target: Oxysterols receptor LXR-alpha (Homo sapiens) (UniProt Q13133); assay: ATG_LXRa_TRANS: Attagene TRANS-FACTORIAL HepG2 Assay for human Liver X Receptor alpha (LXRa) (AID 2282980; active means hit-call score of the fitted dose curve at least 0.9, where 1 is the maximum); details: HepG2 Attagene TRANS reporter, LXRa transactivation
Summary of the method: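 Transfect HepG2 with GAL4-UAS multiplex reporter constructs (TRANS format, chimeric receptor-GAL4); treat 24 h; extract RNA, reverse-transcribe, PCR-amplify, FAM-label, HpaI-digest; resolve fragments by capillary electrophoresis. Upward response vs DMSO.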

[2] = molecular target: Hepatocyte nuclear factor 4-alpha (Homo sapiens) (UniProt P41235); assay: ATG_HNF4a_TRANS: Attagene TRANS-FACTORIAL HepG2 Assay for human Hepatocyte Nuclear Factor 4 alpha (HNF4a) (AID 2282982; active means hit-call score of the fitted dose curve at least 0.9, where 1 is the maximum); details: HepG2 HNF4a transactivation reporter, mRNA readout
Summary of the method: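 Readout is fluorescent reporter-transcript fragments resolved by capillary electrophoresis after RT-PCR from HepG2 cells dosed for 24 h. Cells carried transfected GAL4-UAS reporter constructs measuring exogenous NR-GAL4 chimera activity; DMSO served as baseline.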

[3] = ATG_M_06_TRANS: Attagene TRANS-FACTORIAL HepG2 Assay for M06 Transcription Factor (Internal Marker) (AID 2282983; active means hit-call score of the fitted dose curve at least 0.9, where 1 is the maximum;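 further: reporter transcript level by RT-PCR then capillary electrophoresis fluorescence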); details: HepG2 Attagene TRANS M06 internal marker reporter
Summary of the method: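 Transfect HepG2 with MRTUs → dose compounds 24 h → isolate RNA, oligo(dT) RT → PCR with reporter primers → 6-FAM primer extension → HpaI digest → CE fragment analysis. Positive direction vs DMSO.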

[4] = ATG_M_32_TRANS: Attagene TRANS-FACTORIAL HepG2 Assay for M32 Transcription Factor (Internal Marker) (AID 2282984; active means hit-call score of the fitted dose curve at least 0.9, where 1 is the maximum;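 further: transcript level of a background control reporter unit measured by RT-PCR and capillary electrophoresis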); details: HepG2 Attagene TRANS M32 internal marker reporter
Summary of the method: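 Measures reporter mRNA induction in human HepG2 liver cells after 24 h chemical treatment. Transcripts from transiently transfected GAL4-UAS reporter units are amplified, fluorescently labelled and sized by capillary electrophoresis; gain of signal relative to DMSO.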

[5] = molecular target: Nuclear receptor subfamily 4 group A member 2 (Homo sapiens) (UniProt P43354); assay: ATG_NURR1_TRANS: Attagene TRANS-FACTORIAL HepG2 Assay for human Nuclear Receptor Related Protein 1 (NURR1) (AID 2282985; active means hit-call score of the fitted dose curve at least 0.9, where 1 is the maximum); details: HepG2 Attagene TRANS reporter, mRNA readout
Summary of the method: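 Transient transfection of HepG2, human liver cells, with multiple GAL4-UAS reporter transcription units. Cells dosed 24 h, RNA isolated, reverse-transcribed, PCR-amplified, FAM-labelled, HpaI-digested, sized by capillary electrophoresis. DMSO served as negative control.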

[6] = molecular target: Nuclear respiratory factor 1 (Homo sapiens) (UniProt Q16656); assay: ATG_NRF1_CIS: Attagene CIS-FACTORIAL HepG2 Assay for human Nuclear Respiratory Factor 1 (NRF1) Orphan Gene (AID 2282987); details: HepG2 NRF1 cis-element reporter, Attagene multiplex; actives raise or lower the signal
Summary of the method: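 Transcriptional reporter readout, one component of a 52-endpoint multiplexed HepG2 panel. Exposure 24 h; mRNA detected via RT-PCR and fluorescent capillary electrophoresis; fitting in both directions against DMSO.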

[7] = molecular target: Myc proto-oncogene protein (Homo sapiens) (UniProt P01106); assay: ATG_Myc_CIS: Attagene CIS-FACTORIAL HepG2 Assay for human Myelocytomatosis (Myc) Proto-Oncogene Transcription Factor (AID 2282990); details: HepG2, Attagene cis-reporter transcription factor activity; actives raise or lower the signal
Summary of the method: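 After 24 h chemical treatment of HepG2 cells carrying multiplexed cis-regulated reporter constructs, reporter transcripts quantified by RT-PCR and capillary electrophoresis of fluorescent fragments. Gain or loss fitted against DMSO baseline.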

[8] = ATG_NRF2_ARE_CIS: Attagene CIS-FACTORIAL HepG2 Assay for human Nuclear Factor Erythroid 2 Related Factor 2 (NFR2) response to Antioxidant Response Elements (ARE) (AID 2282992); details: HepG2 Attagene ARE/NRF2 reporter, transcription factor activity; actives raise or lower the signal;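 on AC50: reporter mRNA level measured by RT-PCR and capillary electrophoresis fluorescence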
Summary of the method: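 Transient MRTU transfection of HepG2; 24 h compound exposure; TriZol RNA, RT with oligo(dT), PCR, 6-FAM primer extension, HpaI cut, CE. Bidirectional fit vs DMSO.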

[9] = ATG_Oct_MLP_CIS: Attagene CIS-FACTORIAL HepG2 Assay for human Octamer-Binding Transcription Factor (Oct) (AID 2282993); details: HepG2 Attagene cis-factorial Oct reporter, mRNA; actives raise or lower the signal
Summary of the method: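 Transfected HepG2 cells, 24 h treatment. Reporter mRNA quantified by RT-PCR–capillary electrophoresis; bidirectional fitting against DMSO.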

[10] = molecular target: Cellular tumor antigen p53 (Homo sapiens) (UniProt P04637); assay: ATG_p53_CIS: Attagene CIS-FACTORIAL HepG2 Assay for human p53 Transcription Factor (AID 2282994); details: HepG2 p53 cis-element reporter, Attagene mRNA; actives raise or lower the signal
Summary of the method: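 HepG2, transient MRTU transfection (cis promoter elements, endogenous TFs); 24 h dosing; RNA isolation, RT-PCR, 6-FAM primer extension, HpaI digest, CE fluorescence; bidirectional fit vs DMSO.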

[11] = molecular target: Bile acid receptor (Homo sapiens) (UniProt Q96RI1); assay: ATG_FXR_TRANS: Attagene TRANS-FACTORIAL HepG2 Assay for Farnesoid X Receptor (FXR) (AID 2282979; active means hit-call score of the fitted dose curve at least 0.9, where 1 is the maximum;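 further: hits raise reporter mRNA above DMSO so AC50 marks FXR activation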); details: HepG2 Attagene TRANS FXR-GAL4 reporter transcription
Summary of the method: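 Transient transfection of HepG2 with multiplexed GAL4-UAS reporter units; exogenous FXR-GAL4 chimera. Dose 24 h → TriZol RNA → oligo(dT) RT → PCR, 6-FAM primer extension, HpaI cut → CE. Gain vs DMSO.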

[12] = BSK_3C_TissueFactor: BioMAP Diversity Plus: 3C Assay for Tissue Factor Biomarker Activity (AID 2282997); details: BioMAP 3C HUVEC, tissue factor biomarker readout; actives raise or lower the signal
Summary of the method: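 ELISA read-out of Tissue Factor levels on human umbilical vein endothelium collected 24 h after chemical dosing. Gain or loss of signal was fitted relative to DMSO.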

[13] = BSK_3C_uPAR: BioMAP Diversity Plus: 3C Assay for Urokinase-type plasminogen activator receptor (uPAR) Biomarker Activity (AID 2282998); details: BioMAP 3C HUVEC, uPAR biomarker ELISA; actives raise or lower the signal
Summary of the method: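 Readout: ELISA for surface uPAR. System: human umbilical vein endothelial primary cells, 24 h after chemical exposure. Analysis: bidirectional fit, DMSO baseline.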

[14] = BSK_3C_VCAM1: BioMAP Diversity Plus: 3C Assay for Vascular cell adhesion molecule 1 (VCAM1) Biomarker Activity (AID 2282999); details: BioMAP 3C HUVEC, VCAM1 ELISA, cytokine-stimulated; actives raise or lower the signal
Summary of the method: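 Endothelial cells from human umbilical vein are treated with test chemical. At 24 h, VCAM-1 is measured by ELISA, and responses in either direction are fitted relative to DMSO.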

[15] = BSK_4H_Eotaxin3: BioMAP Diversity Plus: 4H Assay for Eotaxin 3 Biomarker Activity (AID 2283000); details: primary human endothelial cells (HUVEC); actives raise or lower the signal;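 further: CCL26 protein level quantified by ELISA in parallel with SRB cytotoxicity check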
Summary of the method: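 Chemicals were added to human umbilical vein endothelium cultures, and Eotaxin-3 was quantified by ELISA at 24 h. Values were derived by bidirectional fitting with DMSO serving as negative control and activity baseline.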

[16] = molecular target: Transcriptional activator Myb (Homo sapiens) (UniProt P10242); assay: ATG_Myb_CIS: Attagene CIS-FACTORIAL HepG2 Assay for human Myeloblastosis (Myb) Proto-Oncogene Transcription Factor (AID 2282986); details: HepG2 Attagene CIS-FACTORIAL Myb reporter transcription; actives raise or lower the signal
Summary of the method: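 Fluorescence signals from capillary electrophoresis of RT-PCR-amplified reporter cDNA give the read-out. Cells: HepG2 transfected with multiple cis-regulated reporter units. Exposure lasts 24 hours; DMSO defines baseline for gain or loss of signal.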

[17] = ATG_NFI_CIS: Attagene CIS-FACTORIAL HepG2 Assay for human Nuclear Factor I (NFI) (AID 2282989); details: HepG2 cis-regulatory reporter, NFI response element transcription; actives raise or lower the signal
Summary of the method: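 Reporter transcription driven by endogenous transcription factors in HepG2 cells; 24 h treatment. Quantitation by labelled RT-PCR fragments on capillary electrophoresis, gain- or loss-of-signal relative to DMSO.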

[18] = ATG_NF_kB_CIS: Attagene CIS-FACTORIAL HepG2 Assay for human Nuclear Factor Kappa B (NF-kB) (AID 2282991); details: HepG2 Attagene cis-factorial NF-kB reporter mRNA; actives raise or lower the signal
Summary of the method: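 HepG2, transient multi-reporter transfection, cis promoter elements (endogenous TFs). 24 h exposure. Total RNA → RT → PCR → 6-FAM label → HpaI → CE. Gain/loss vs DMSO.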

Measured: AC50

Sequence of Nuclear receptor subfamily 4 group A member 2 (Homo sapiens) (P43354 whole entry, looked up, the tested form may be a part): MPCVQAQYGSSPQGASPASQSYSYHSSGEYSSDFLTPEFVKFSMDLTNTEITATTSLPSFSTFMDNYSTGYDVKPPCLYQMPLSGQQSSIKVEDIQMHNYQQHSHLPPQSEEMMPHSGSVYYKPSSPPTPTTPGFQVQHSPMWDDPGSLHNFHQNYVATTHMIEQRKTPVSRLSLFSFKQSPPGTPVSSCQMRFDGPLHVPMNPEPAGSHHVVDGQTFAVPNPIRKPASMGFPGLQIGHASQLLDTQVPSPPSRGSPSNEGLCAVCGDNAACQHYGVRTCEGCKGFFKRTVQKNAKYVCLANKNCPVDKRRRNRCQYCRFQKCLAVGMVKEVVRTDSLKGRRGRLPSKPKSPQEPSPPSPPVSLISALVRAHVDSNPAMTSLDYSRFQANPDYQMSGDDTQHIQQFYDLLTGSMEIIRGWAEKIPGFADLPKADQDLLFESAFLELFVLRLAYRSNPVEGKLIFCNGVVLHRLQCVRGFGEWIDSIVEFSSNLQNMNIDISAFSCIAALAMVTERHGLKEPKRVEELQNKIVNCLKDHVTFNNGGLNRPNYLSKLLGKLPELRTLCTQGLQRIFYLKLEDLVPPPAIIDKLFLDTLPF
Sequence of Transcriptional activator Myb (Homo sapiens) (P10242 whole entry, looked up): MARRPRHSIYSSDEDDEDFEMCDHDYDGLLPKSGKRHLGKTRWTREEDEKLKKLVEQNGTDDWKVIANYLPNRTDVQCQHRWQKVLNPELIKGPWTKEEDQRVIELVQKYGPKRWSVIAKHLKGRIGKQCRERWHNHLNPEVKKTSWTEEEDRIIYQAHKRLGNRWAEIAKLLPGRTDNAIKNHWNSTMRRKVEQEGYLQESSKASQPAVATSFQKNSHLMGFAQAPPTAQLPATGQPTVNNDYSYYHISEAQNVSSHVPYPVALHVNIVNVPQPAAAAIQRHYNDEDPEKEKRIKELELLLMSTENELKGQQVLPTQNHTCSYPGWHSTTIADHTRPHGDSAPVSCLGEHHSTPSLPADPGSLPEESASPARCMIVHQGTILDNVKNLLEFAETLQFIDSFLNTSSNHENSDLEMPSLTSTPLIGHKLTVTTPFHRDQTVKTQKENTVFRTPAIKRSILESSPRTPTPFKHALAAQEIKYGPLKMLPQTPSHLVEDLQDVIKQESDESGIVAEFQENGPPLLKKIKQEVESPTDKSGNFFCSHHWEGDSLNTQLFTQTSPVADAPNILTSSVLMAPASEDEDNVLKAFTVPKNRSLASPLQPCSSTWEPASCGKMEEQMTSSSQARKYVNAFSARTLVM
Sequence of Cellular tumor antigen p53 (Homo sapiens) (P04637 whole entry, looked up): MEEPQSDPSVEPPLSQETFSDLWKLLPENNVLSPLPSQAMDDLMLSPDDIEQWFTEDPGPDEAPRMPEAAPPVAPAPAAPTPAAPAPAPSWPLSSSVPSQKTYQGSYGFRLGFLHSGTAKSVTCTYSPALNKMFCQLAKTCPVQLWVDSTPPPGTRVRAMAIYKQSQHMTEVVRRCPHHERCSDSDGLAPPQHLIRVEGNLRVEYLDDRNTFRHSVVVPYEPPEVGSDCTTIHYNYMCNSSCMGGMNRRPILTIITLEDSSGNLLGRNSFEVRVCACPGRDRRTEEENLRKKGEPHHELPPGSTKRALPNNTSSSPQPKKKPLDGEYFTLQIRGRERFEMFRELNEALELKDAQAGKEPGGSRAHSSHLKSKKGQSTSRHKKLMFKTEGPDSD
Sequence of Nuclear respiratory factor 1 (Homo sapiens) (Q16656 whole entry, looked up): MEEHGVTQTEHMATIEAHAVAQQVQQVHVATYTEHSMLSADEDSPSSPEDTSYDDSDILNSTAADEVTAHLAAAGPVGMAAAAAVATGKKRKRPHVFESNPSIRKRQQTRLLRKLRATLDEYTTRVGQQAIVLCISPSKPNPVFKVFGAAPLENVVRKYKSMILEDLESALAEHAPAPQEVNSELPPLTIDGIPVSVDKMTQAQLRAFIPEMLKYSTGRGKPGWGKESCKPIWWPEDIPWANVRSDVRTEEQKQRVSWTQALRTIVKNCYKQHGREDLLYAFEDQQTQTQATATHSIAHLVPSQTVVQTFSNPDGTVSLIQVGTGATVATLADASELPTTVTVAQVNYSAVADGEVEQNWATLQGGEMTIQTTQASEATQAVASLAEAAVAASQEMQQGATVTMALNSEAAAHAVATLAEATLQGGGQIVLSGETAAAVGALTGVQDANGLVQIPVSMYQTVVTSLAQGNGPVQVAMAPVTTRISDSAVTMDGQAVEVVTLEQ
Sequence of Myc proto-oncogene protein (Homo sapiens) (P01106 whole entry, looked up, the tested form may be a part): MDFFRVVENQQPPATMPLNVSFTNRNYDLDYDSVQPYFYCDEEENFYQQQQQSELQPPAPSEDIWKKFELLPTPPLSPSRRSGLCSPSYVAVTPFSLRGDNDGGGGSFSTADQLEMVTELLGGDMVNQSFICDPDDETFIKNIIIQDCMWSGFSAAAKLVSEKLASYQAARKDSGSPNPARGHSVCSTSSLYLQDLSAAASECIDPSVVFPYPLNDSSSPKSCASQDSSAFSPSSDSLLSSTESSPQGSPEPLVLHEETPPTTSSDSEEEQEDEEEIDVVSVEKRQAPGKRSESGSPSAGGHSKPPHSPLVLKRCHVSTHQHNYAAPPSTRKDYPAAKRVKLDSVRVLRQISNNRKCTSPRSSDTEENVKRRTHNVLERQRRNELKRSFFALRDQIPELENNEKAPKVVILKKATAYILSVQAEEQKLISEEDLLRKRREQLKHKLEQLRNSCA
Sequence of Oxysterols receptor LXR-alpha (Homo sapiens) (Q13133 whole entry, looked up, the tested form may be a part): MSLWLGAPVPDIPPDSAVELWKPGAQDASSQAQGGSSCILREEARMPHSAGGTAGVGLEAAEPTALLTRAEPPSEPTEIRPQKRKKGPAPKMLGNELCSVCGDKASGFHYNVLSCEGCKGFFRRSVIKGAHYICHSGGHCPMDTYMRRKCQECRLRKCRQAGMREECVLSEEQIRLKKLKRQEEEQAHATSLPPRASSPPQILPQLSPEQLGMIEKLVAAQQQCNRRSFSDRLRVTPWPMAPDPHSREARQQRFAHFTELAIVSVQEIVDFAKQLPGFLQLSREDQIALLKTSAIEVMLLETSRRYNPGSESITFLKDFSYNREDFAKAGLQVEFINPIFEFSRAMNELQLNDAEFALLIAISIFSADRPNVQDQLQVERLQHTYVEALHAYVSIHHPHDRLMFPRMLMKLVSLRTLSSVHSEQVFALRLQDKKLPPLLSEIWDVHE
Sequence of Hepatocyte nuclear factor 4-alpha (Homo sapiens) (P41235 whole entry, looked up, the tested form may be a part): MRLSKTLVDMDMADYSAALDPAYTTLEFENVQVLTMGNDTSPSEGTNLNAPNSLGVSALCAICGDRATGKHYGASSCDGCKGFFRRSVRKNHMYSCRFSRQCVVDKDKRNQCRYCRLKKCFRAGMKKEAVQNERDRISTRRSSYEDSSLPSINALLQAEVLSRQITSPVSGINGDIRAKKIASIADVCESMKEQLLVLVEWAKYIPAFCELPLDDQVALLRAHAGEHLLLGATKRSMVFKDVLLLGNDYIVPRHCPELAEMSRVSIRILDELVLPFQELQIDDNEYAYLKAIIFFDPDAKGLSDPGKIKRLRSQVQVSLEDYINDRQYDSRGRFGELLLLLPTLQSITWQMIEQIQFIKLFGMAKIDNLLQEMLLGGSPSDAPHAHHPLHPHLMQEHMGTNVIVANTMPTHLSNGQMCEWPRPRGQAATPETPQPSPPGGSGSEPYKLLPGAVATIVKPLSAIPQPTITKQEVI
Sequence of Bile acid receptor (Homo sapiens) (Q96RI1 whole entry, looked up, the tested form may be a part): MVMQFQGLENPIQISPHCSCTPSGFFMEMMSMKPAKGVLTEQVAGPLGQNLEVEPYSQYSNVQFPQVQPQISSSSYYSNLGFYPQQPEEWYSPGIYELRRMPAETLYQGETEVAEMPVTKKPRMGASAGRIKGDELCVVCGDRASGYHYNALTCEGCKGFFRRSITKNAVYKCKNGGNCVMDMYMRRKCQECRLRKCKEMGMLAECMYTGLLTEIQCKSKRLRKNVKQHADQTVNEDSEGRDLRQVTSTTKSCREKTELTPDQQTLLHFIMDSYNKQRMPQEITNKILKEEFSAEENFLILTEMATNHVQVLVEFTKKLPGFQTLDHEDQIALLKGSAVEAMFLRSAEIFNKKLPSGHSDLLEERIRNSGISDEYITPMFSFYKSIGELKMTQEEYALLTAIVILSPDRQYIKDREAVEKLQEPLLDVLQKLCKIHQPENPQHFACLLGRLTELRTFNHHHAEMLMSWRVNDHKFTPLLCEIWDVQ

O=C(N[C@H](CO)[C@H](O)c1ccc([N+](=O)[O-])cc1)C(Cl)Cl
inactive: [1] | [2] | [3] | [4] | [5] | [6] | [7] | [8] | [9] | [10]

CCCCCCCCCCCCCCCCOS(=O)(=O)O
active: [8] 27.3 µM | [10] 24.9 µM
inactive: [11] | [4] | [5] | [6] | [7] | [12] | [13] | [14] | [15]

CCOC(N)=O
not listed: [1] | [2] | [5] | [9] | [11] | [17] | [18]
inactive: all other assays above

CCOc1ccc2[nH]cc(C(=O)NCc3ccccc3)c(=O)c2n1
active: [8] 9.32 µM
not listed: [1] | [9] | [10] | [11] | [18]
inactive: all other assays above

O=C(NO)C1(NS(=O)(=O)c2ccc(Oc3ccc(F)cc3)cc2)CCOCC1
active: [8] 33 µM
not listed: [10] | [11]
inactive: all other assays above

Nc1ccn([C@@H]2O[C@H](CO)[C@@H](O)[C@@H]2O)c(=O)n1
inactive: [1] | [6] | [17] | [7] | [8] | [12] | [13] | [14] | [15]

CC1(C)C(=O)N(Cl)C(=O)N1Cl
not listed: [1] | [3] | [4] | [5] | [9] | [11] | [18]
inactive: all other assays above

OCC(CO)(CO)CO
inactive: [1] | [2] | [3] | [5] | [6] | [17] | [7] | [8] | [9] | [12] | [13] | [14] | [15]
active: [8] 141 µM

NC(=O)N1c2ccccc2C=Cc2ccccc21
not listed: [1] | [2] | [5] | [10] | [11] | [17] | [18]
inactive: all other assays above

CNC(C)=O
inactive: [3] | [5] | [6] | [7] | [8] | [9] | [12] | [13] | [14] | [15]

OC[C@H]1O[C@@](CO)(O[C@H]2O[C@H](CO)[C@@H](O)[C@H](O)[C@H]2O)[C@@H](O)[C@@H]1O
active: [8] 58.6 µM
not listed: [1] | [2] | [9] | [10] | [16] | [17]
inactive: all other assays above

O=C(O)CO
inactive: [1] | [3] | [4] | [6] | [7] | [18] | [8] | [9]
active: [5] 27.3 µM

c1ccc2ncccc2c1
not listed: [11] | [17] | [18]
inactive: all other assays above

COS(C)(=O)=O
not listed: [4] | [5] | [9] | [10] | [11] | [17] | [18]
inactive: all other assays above

CCCCCCOC(=O)CC(CC(=O)OCCCCCC)(OC(=O)CCC)C(=O)OCCCCCC
not listed: [1] | [4] | [9] | [10] | [11] | [16] | [18]
inactive: all other assays above
